# From PubChem BioAssay AID1048 (The Scripps Research Institute Molecular Screening Center, 2008)
# Out of some 99,000 compounds screened, about 390 (0.39%) were called active. The sample as a whole holds a higher share of actives than the screen did. A number with no mark means an inactive call. Cut-off read from the data, not from the text of the source: active = TR-FRET ratio above about 2000; inactive = the rest.
# Assay: TR-FRET detection interference compounds, artefact control for PPARgamma SRC-3 recruitment agonists, biochemical, TR-FRET ratio (AID 1048)
# Conditions: TR-FRET artefact counter-screen, PPARgamma/SRC-3 format; at 8 µM; stronger effect = higher value
row,Structure (SMILES),TR-FRET ratio
1,O=C(Cc1ccccc1)N1CCN(C2CCCCCC2)CC1,1380
2,Cc1ccccc1N1C(=O)NC(=O)/C(=C\c2cc(C)n(C)c2C)C1=O,1530
3,O=C(CCNS(=O)(=O)c1ccccc1)Nc1ccc(Cl)cc1C(=O)c1ccccc1,1450
4,COc1cc(-n2c(=S)[nH]c3ccc(C)cc3c2=O)c(Cl)cc1Cl,2500 (active)
5,Cc1cccc(-n2c(O)c(/C=N/N3CCOCC3)c(=O)[nH]c2=S)c1,1680
